Laboratory results taken from PubChem BioAssay AID686978 (National Center for Advancing Translational Sciences (NCATS), 2013).
Among all 420,000 compounds or so, about 64,000 (15%) were called active. Not shown: some 27% with an inconclusive outcome. Calls follow the shape of the dose curve; as a rule, active = well fitted inhibition curve with a large enough effect; inconclusive = small, poorly fitted or top-dose-only effect; inactive = flat fitted curve, though single readings scatter. The list is a sample of the results. Entries that show only a call come without a potency.

Assay: qHTS for Inhibitors of human tyrosyl-DNA phosphodiesterase 1 (TDP1): qHTS in cells in absence of CPT; also: nearly all actives have a fitted effect of over 55% in size
Conditions: DT40 Tdp1-/- hTDP1 cells, no CPT, ATP luminescence, 48 h; activity change, negative = growth inhibition: at 46.2 µM (top of the series)
In short: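 Growth of hTDP1-complemented DT40 Tdp1-knockout cells is measured by ATP luminescence after at least 48 hr compound exposure at 37 °C, with DMSO substituting for the 20 nM CPT used in the parallel screen.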
Potency is read from the fitted curve at half-maximal effect.

| SMILES | Potency |
| --- | --- |
| CN(C)S(=O)(=O)c1ccc(Cl)c(NC(=O)COC(=O)CC(NC(N)=O)c2ccc(Cl)cc2)c1 (stereo not drawn) | inactive |
| CC(C)[C@H]1CC[C@@H](C)C[C@H]1O | inactive |
| CC(C)[C@H](NC(=O)N1CCn2c1nc1ccccc12)C(=O)NCc1ccc2c(c1)OCO2 | inactive |
| CCC1C(=O)c2ccccc2N(C)C1=O (stereo not drawn) | inactive |
| COc1ccc(NC(=O)COC(=O)CNC(=O)C2CCCCC2)cc1 | inactive |
| CC(C)(C)c1cc[n+](-c2[nH]c(=O)sc2/C=N/N=C(\[O-])c2ccccc2)cc1 | inactive |
| CCOC(=O)c1c(C)oc2nc(C)nc(N3CCN(c4ccc(OC)cc4)CC3)c12 | 8.2 µM (active) |
| COc1ccc(C2CC(=O)NC(=O)C2)cc1 | inactive |
| O=C1CSC(c2ccc(Cl)cc2)N1 (stereo not drawn) | inactive |
| Cc1cccc2cc3c(N)c(C(=O)N4CCCc5ccccc54)sc3nc12 | 2.59 µM (active) |
| COc1ccc(C2C(C#N)=C(/N=C/N3CCOCC3)OC3=C2C(=O)CC(C)(C)C3)cc1OC (stereo not drawn) | inactive |
| COc1cc(=O)n2c(c1C(=O)NCc1ccco1)CCN(Cc1ccccc1)CC2 | inactive |
| CCCCn1c(N)c(N(CCOC)C(=O)c2sc3ccccc3c2Cl)c(=O)[nH]c1=O | inactive |
| O=C(Nc1ccccc1-c1ccccc1)c1ccccc1[N+](=O)[O-] | inactive |
| O=C(Nc1nc(-c2cccnc2)cs1)c1ccccc1F | inactive |
| Cc1ccc(NC(=O)CSc2nc3c([nH]c4ccccc43)c(=O)n2-c2ccccc2)c(C)c1 | 16.4 µM (active) |
| OCC(CO)(CO)NCc1ccc(-c2ccccc2)cc1 | inactive |
| CNc1nccc(-c2ccc(Cl)cc2)c1C#N | inactive |
| CCN(CC)CCCNC(=O)CCn1nc(-c2ccc(Cl)cc2)ccc1=O | inactive |
| Cn1c(=S)sc2ccc3ccccc3c21 | inactive |
| CCCCCCCCC(=O)NCCOc1ccccc1 | inactive |
| COCCn1c(SC(C)C(=O)NC2CC2)nnc1-c1cccc(C)c1 (stereo not drawn) | inactive |
| O=C1c2ccccc2S(=O)(=O)N1Cc1c(F)cccc1Cl | inactive |

| SMILES | Potency |
| --- | --- |
| CC1O[C@@H](OC2C(O)C(C)O[C@H](OC(=O)[C@]34CCC(C)(C)C[C@H]3C3=CCC5[C@@]6(C)CC(O)C(O[C@@H]7OC(CO)C(O)[C@@H](O)[C@@H]7O)[C@@](C)(C(=O)O)C6CC[C@@]5(C)[C@]3(CO)CC4)C2O[C@H]2OC(C)[C@@H](O[C@@H]3OCC(O[C@@H]4OC(CO)C(O)[C@H](O)C4O)[C@@H](O)[C@@H]3O)[C@H](O)C2O)C(O)C(O)C1O (stereo partly drawn) | inactive |
| Cc1nn(CC(=O)Nc2ccc3c(c2)OCO3)c(C)c1[N+](=O)[O-] | inactive |
| C=CCn1c(=N)n(CC(O)COc2ccc(OC)cc2)c2ccccc21 (stereo not drawn) | 20.6 µM (active) |
| CC(C)N(C(=O)[C@H]1C[C@H](CC(=O)NC(C)(C)C)C(=O)N2CCc3c([nH]c4ccc(Cl)cc34)[C@]12C)C(C)C | 6.51 µM (active) |
| COCC(C)N=CC1=C(O)CC(C)(C)CC1=O (stereo not drawn) | inactive |
| COC(=O)NNC(=O)C1CCC(C)CC1 (stereo not drawn) | inactive |
| CNc1nc2c(C)cccn2c(=O)c1C=Nc1ccc(OC)cc1 | inactive |
| CCCC1NC(=O)NC(C)=C1C(=O)OCC (stereo not drawn) | inactive |
| O=S(=O)(c1cccs1)N1CCN(Cc2ccccc2)CC1 | inactive |
| Cc1cccc(-n2ncc3c(=O)[nH]c(SCC(=O)Nc4cc(C)on4)nc32)c1 | inactive |
| Cn1c(=O)n(C)c(=O)n(CC(=O)N2CCCCC2)c1=O | inactive |
| COc1cc2c(cc1OC)/C(=C/C(=O)c1ccc(NC(C)=O)cc1)NCC2 | inactive |
| COc1ccc(S(=O)(=O)NCCSc2nnnn2-c2ccccc2)cc1 | inactive |
| COCCNC(=S)N(Cc1cccnc1)Cc1ccc(OC)c(OC)c1 | inactive |
| COCCn1c(C)cc(C(=O)CSc2nc3ccccc3c(=O)n2C(C)COC)c1C (stereo not drawn) | 9.2 µM (active) |
| O=C(NCc1ccccc1)C1CCCN(S(=O)(=O)c2cccs2)C1 (stereo not drawn) | inactive |
| COc1ccc(CCNC(=O)c2ccccc2-c2ccccc2C(=O)O)cc1OC | inactive |
| Cc1cccc(N2C(=O)N3[C@H](c4ccc(F)cc4)[C@@H]4C(=O)N(C5CCCCC5)C(=O)[C@@H]4[C@]3(Cc3ccccc3)C2=O)c1 | inactive |
| Cc1[nH]c2ccc(C(=O)N3CCN(C)CC3)cc2c1C | inactive |
| NC(=NC(=O)c1ccccc1)N1CCOCC1 | inactive |
| CN(C)c1nc(Nc2ccc(Cl)c(Cl)c2)nc(N(C)C)n1 | 10.3 µM (active) |
| Cc1ccc(SCCC(=O)Nc2cc(C)on2)cc1 | inactive |
| CCC(=O)Oc1cccc(C(=O)Nc2ccc(-c3nnc(-c4ccco4)o3)cc2)c1 | 5.8 µM (active) |

| SMILES | Potency |
| --- | --- |
| Cc1ccc(S(=O)(=O)N(CCc2ccccc2)c2ccc3c(c2)C2CC3CCN2C(=O)OCc2ccccc2)cc1 (stereo not drawn) | 9.2 µM (active) |
| CN(C)S(=O)(=O)c1ccc(N2CCCC2)c(C(=O)NCc2ccccc2)c1 | inactive |
| CCOC(=O)[C@]12CCC=C1N(Cc1ccco1)C(=O)[C@H](CC(=O)NCc1cccc(C(F)(F)F)c1)C2 | 25.9 µM (active) |
| CCOc1ccc(NC(=O)c2c(NC(=O)Cc3ccccc3)sc3c2CCC(C)C3)cc1 (stereo not drawn) | 20.6 µM (active) |
| O=C(Nc1cccc(Br)c1)c1ccc2snnc2c1 | inactive |
| CC(Oc1ccccc1[N+](=O)[O-])C(=O)N/N=C/c1ccoc1 (stereo not drawn) | inactive |
| OCCC1CN(Cc2ccccc2-c2ccco2)CCN1Cc1ccsc1 (stereo not drawn) | inactive |
| COC(=O)C1=C(C)Nc2ncnn2C1c1ccco1 (stereo not drawn) | inactive |
| CCOc1ccc(CNCCSc2nnnn2C)cc1 | inactive |
| COc1ccc(-n2c(-c3ccc(Cl)cc3)n[nH]c2=S)c(OC)c1 | inactive |
| O=C(COc1cc(Cl)c(Cl)cc1Cl)NCCc1ccccn1 | inactive |
| CCn1nccc1C(=O)Nc1ccc(S(=O)(=O)NC23CC4CC(CC(C4)C2)C3)cc1 | 16.4 µM (active) |
| CC(=O)NC(=S)NNC(=O)c1ccc(Br)cc1 | 5.8 µM (active) |
| COC(=O)c1ccc(CSc2nncn2C)cc1 | inactive |
| O=C(NNC(=O)C1CCCC1)c1ccc(F)cc1 | inactive |
| COc1ccc(N2C(=O)CC(Nc3ccc(F)cc3)C2=O)c([N+](=O)[O-])c1 (stereo not drawn) | inactive |
| CCCOc1ccc(N2CC(C(=O)Nc3ccccn3)CC2=O)cc1 (stereo not drawn) | inactive |
| CCCOc1ccc(F)cc1-c1cc(C(=O)Nc2ccc(F)c(Cl)c2)[nH]n1 | 16.4 µM (active) |
| Cc1nc2cc(NC(=O)CSc3nc4c(C)cccc4cc3C#N)ccc2s1 | inactive |
| Cc1ccc(Cn2ccc(NC(=O)C3C4CCC(C4)C3C(=O)O)n2)cc1 (stereo not drawn) | inactive |
| Cc1cccc(CSc2ccc(-c3cccs3)nn2)c1 | inactive |
| CSc1cccc(NC(=S)N(Cc2ccccc2)Cc2ccccn2)c1 | 20.6 µM (active) |
